Screening data from PubChem BioAssay.
RORg inh: qHTS for inhibitors of ROR gamma transcriptional activity; Drosophila S2 Gal4-RORgamma UAS-luciferase reporter, 20 h; Potency, µM (top dose mostly 53.6 µM), for inactives: at the top dose activity change, negative = inhibition, actives largely listed as inhibitors; 310,000 tested, 5.4% active; further: potency means the concentration at half of the fitted maximal effect; nearly all actives have a fitted effect of over 60% in size
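Drosophila Schneider cells stably carrying a metallothionein-driven Gal4 DBD–ROR gamma fusion and a UAS-Photinus luciferase reporter were exposed to compound for 1 hr, then induced with copper sulfate (700 uM final) for 20 hr at ambient temperature before luminescence reading.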
B2AR arrestin: qHTS assay of beta-arrestin-biased ligands of beta2-adrenergic receptor; Beta-2 adrenergic receptor (Homo sapiens), P07550; beta-arrestin recruitment to beta2AR, cell-based reporter; AID 492947, 2010; Potency, µM (series often up to 46.1 µM), for the others: at the top dose activation, hits mostly activators; 330,000 tested, 0.02% active;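 further: potency means the concentration at half of the fitted maximal effect; 0% = DMSO controls and full agonism = EC100 isoproterenol or metaproterenol; nearly all actives have a fitted effect of over 65% in size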
ELG1 repair inh: qHTS screen for small molecules that inhibit ELG1-dependent DNA repair in human embryonic kidney (HEK293T) cells expressing luciferase-tagged ELG1; HEK293T ELG1-luciferase reporter, luminescence, 16 h; DNA damage induced by 5-fluorouridine; Potency, µM (doses to about 46.1 µM), for inactives: top-dose activity change, negative = inhibition, actives largely listed as inhibitors; 330,000 tested, 2.3% active; AID 504467, 2011; further: potency means the concentration at half of the fitted maximal effect; nearly all actives have a fitted effect of over 55% in size
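DMSO vehicle served as the neutral condition. Each well held 2,000 cells given 5-fluorouridine plus compound; after 16 hr at 37 °C/5% CO2, ONE-Glo was added and luciferase measured 30 min later.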
Gal4-VP16 FLuc: VP16 counterscreen qHTS for inhibitors of ROR gamma transcriptional activity; AID 2546, 2010; Potency, µM (titrated, usually from 53.6 µM), for inactives: top-dose activity, negative = inhibition, actives largely listed as inhibitors; 310,000 tested, 3.5% active; Drosophila S2 Gal4-VP16 UAS-luciferase, luminescence, 20 h;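 further: Gal4-VP16 expression switched on by copper sulfate through the metallothionein promoter; potency means the concentration at half of the fitted maximal effect; nearly all actives have a fitted effect of over 50% in size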
TSHR antag: Antagonists of the Thyroid Stimulating Hormone Receptor: HTS campaign; TSHR-expressing cells, TSH-stimulated cAMP HTRF, 2 h; stronger effect = lower value; 330,000 tested, 0.2% active; Thyrotropin receptor (Homo sapiens), P16473; AID 504810, 2011; activity change, negative = inhibition, % at 11.5 µM;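 active means activity change below a set negative limit, meaning inhibition stronger than a set level, cut at about -70% in these data; inconclusive means activity change between two set negative limits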
Target sequence (P16473 whole entry, looked up): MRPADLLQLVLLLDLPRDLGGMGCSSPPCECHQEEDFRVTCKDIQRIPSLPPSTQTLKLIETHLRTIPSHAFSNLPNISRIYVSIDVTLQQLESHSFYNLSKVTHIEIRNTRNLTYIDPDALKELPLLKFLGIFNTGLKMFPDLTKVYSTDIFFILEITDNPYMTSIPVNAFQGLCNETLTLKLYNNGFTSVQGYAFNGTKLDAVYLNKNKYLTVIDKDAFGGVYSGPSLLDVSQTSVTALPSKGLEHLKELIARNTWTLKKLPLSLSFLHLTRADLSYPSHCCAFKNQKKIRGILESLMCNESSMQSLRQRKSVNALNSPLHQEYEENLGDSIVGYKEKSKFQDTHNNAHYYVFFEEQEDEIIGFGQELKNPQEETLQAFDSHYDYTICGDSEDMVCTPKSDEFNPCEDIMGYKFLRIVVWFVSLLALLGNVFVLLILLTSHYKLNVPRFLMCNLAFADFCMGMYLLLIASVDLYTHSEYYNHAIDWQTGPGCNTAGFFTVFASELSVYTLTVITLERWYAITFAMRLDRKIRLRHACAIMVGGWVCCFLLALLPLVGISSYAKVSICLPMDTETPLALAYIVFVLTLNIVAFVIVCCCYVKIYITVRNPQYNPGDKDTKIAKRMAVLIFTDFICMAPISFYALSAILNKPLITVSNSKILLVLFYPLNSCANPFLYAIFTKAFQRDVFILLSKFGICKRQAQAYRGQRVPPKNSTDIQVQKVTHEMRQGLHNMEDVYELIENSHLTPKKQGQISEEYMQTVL
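TSHR-expressing cells were treated with compounds, then stimulated with TSH at EC80 (4nM final) for 2 hours at 37 deg C. Cellular cAMP was measured by HTRF competition between lysate cAMP and cAMP-d2 for a cryptate-labelled anti-cAMP antibody.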
* hit, by the source's call; [ ] = another dose, or the depositor's remark. Shown are actives, neighbours in structure and some others; about 7.5% of the full set was active somewhere. Unless noted, the call rests on the fitted dose curve; in most records, active means well fitted curve in the direction sought with a large enough effect; inconclusive means small, poorly fitted or top-dose-only effect, or another doubt; inactive means no such curve, though single readings can be large; an effect the other way counts as inactive or inconclusive. Unless noted, on the % scale 0 is the no-effect control and ±100 the full control effect.

Screening CC/C=C\C[C@H]1C(=O)CC[C@@H]1CC(=O)O returned RORg inh 15% and Gal4-VP16 FLuc 0%.
`CC(=O)c1ccc2noc(-c3ccccc3)c2c1` gave RORg inh inconclusive, B2AR arrestin 0%, ELG1 repair inh 9.2µM*, Gal4-VP16 FLuc -10% and TSHR antag -22.
For COCCCn1cnc2oc3nc4ccccc4nc3c2c1=O the results were RORg inh inconclusive, B2AR arrestin 0%, ELG1 repair inh inconclusive, Gal4-VP16 FLuc 1.3µM* and TSHR antag 2.
Screening CCC(=O)N(CCC(c1ccco1)c1ccccc1OC)Cc1cccs1 (centres undefined) returned RORg inh 26%, B2AR arrestin -1%, ELG1 repair inh inconclusive, Gal4-VP16 FLuc inconclusive and TSHR antag -10.
`CCOC(=O)c1nc(N/N=C/c2ccccc2)sc1Br` gave RORg inh 18µM*, B2AR arrestin 1%, ELG1 repair inh 24%, Gal4-VP16 FLuc inconclusive and TSHR antag -9.
NC(CCC(=O)N[C@@H](CS)C(=O)NCC(=O)O)C(=O)O (some centres undefined) was read as RORg inh -16% and Gal4-VP16 FLuc -2%.
`C/C(CCN1CCCc2nc(C)c(C)cc21)=N\O[C@@H](C)CN1CCCCc2nc(C)c(C)cc21` gave RORg inh 4%[10 µM] and Gal4-VP16 FLuc -6%[10 µM].
CCN1CCC2(CC1)N=C(c1ccc(F)cc1)C(=S)N2C(=O)c1ccc(C(C)(C)C)cc1 was read as RORg inh 4µM*, B2AR arrestin -1%, ELG1 repair inh -1%, Gal4-VP16 FLuc inconclusive and TSHR antag -1.
For COCCNC(=O)CSc1n[nH]c(=O)n1CCc1ccccc1 the results were RORg inh -8%, B2AR arrestin 0%, ELG1 repair inh 9%, Gal4-VP16 FLuc 2% and TSHR antag 14.
`Cc1ccc(NC(=O)Nc2cccnc2)cc1NC(=O)Nc1cccnc1` gave RORg inh -20%, B2AR arrestin -1%, ELG1 repair inh 8.2µM*, Gal4-VP16 FLuc -11% and TSHR antag -18.
CC(=O)c1cccc(Nc2nc(-c3sc(N)nc3C)cs2)c1 was read as RORg inh 18%, B2AR arrestin 0%, ELG1 repair inh 8.2µM*, Gal4-VP16 FLuc 1% and TSHR antag 9.
O=S(=O)(c1cccs1)N1CCN(CCOc2ccc(Cl)cc2)CC1 was read as B2AR arrestin 0%, ELG1 repair inh -18% and TSHR antag 17.
COCCCNC(=S)NNC(=O)c1cc(C2CC2)nc2ccccc12 was read as RORg inh 2.8µM*, B2AR arrestin 0%, ELG1 repair inh -2%, Gal4-VP16 FLuc inconclusive and TSHR antag 0.
`N#Cc1ccccc1NC(=O)CSC1=Nc2ccccc2C2CC=NN12` (centres undefined) gave RORg inh 11µM*, B2AR arrestin -1%, ELG1 repair inh inconclusive, Gal4-VP16 FLuc inconclusive and TSHR antag -4.
Screening COc1ccc(-n2c(C)cc(/C=C3\C(=O)NN(c4ccccc4)C3=O)c2C)cc1 returned RORg inh -39%, B2AR arrestin 0%, ELG1 repair inh inconclusive, Gal4-VP16 FLuc -20% and TSHR antag -4.
`FB(F)F` gave RORg inh 3% and Gal4-VP16 FLuc 16%.
COc1cc(NC(=S)N2CCN(C(c3ccccc3)c3ccccc3)CC2)cc(OC)c1 was read as RORg inh 4.5µM*, B2AR arrestin 0%, ELG1 repair inh -3%, Gal4-VP16 FLuc 0%[0.365 µM] and TSHR antag -6.
Screening CC(C)CNC(=S)N1CCC(Cc2ccccc2)CC1 returned RORg inh 10µM*, B2AR arrestin 0%, ELG1 repair inh -15%, Gal4-VP16 FLuc inconclusive and TSHR antag -16.
`CC1Cc2ccccc2N1C(=S)NC(=O)c1cccc(Br)c1` (centres undefined) gave RORg inh 1.1µM*, B2AR arrestin -1%, ELG1 repair inh 6%, Gal4-VP16 FLuc 0.79µM* and TSHR antag -5.
For O=C(O)CCCNC(=O)CC1S/C(=N/N=C/c2ccccc2O)NC1=O (centres undefined) the results were RORg inh -22%, B2AR arrestin 0%, ELG1 repair inh -18%, Gal4-VP16 FLuc -11% and TSHR antag -4.
`COc1ccc(Br)cc1/C=C/c1ccc2cccc(O)c2n1` gave RORg inh 4.5µM*, B2AR arrestin 0%, ELG1 repair inh -17%, Gal4-VP16 FLuc inconclusive and TSHR antag -11.
COc1ccc(-c2nc(CN3CCN(Cc4cccc(Cl)c4)CC3)c(C)o2)cc1 was read as RORg inh 11µM*, B2AR arrestin -1%, ELG1 repair inh inconclusive, Gal4-VP16 FLuc inconclusive and TSHR antag -9.
CC1(C)CC(=O)C/C(=N\NC(=S)NCc2ccccc2)C1 was read as RORg inh 14µM*, B2AR arrestin 0%, ELG1 repair inh 0%, Gal4-VP16 FLuc inconclusive and TSHR antag 6.
Screening CCOc1cc(OCC)c(C(=O)CCC(=O)O)cc1OCC returned RORg inh -3% and Gal4-VP16 FLuc 2%.
Screening Nc1nc(NCCO)nc(N2CCCCCC2)c1[N+](=O)[O-] returned RORg inh 13%, B2AR arrestin -1%, ELG1 repair inh -2%, Gal4-VP16 FLuc 2% and TSHR antag -4.
Screening CCn1cc(/C=C/C(=O)c2ccc(O)cc2)c(C)n1 returned RORg inh 2.2µM*, B2AR arrestin 0%, ELG1 repair inh inconclusive, Gal4-VP16 FLuc 4µM* and TSHR antag -6.
For COc1ccc(CCNC(=O)c2ccc(CS(=O)Cc3ccc(Cl)cc3)o2)cc1OC (centres undefined) the results were RORg inh 7%, B2AR arrestin -1%, ELG1 repair inh 9%, Gal4-VP16 FLuc -9% and TSHR antag 8.
`Cc1ccc2c(c1)c1c3n2CCN(C(=O)CN2CCN(C)CC2)C3CCC1` (centres undefined) gave RORg inh -2%, B2AR arrestin -1%, ELG1 repair inh 17%, Gal4-VP16 FLuc -6% and TSHR antag -6.
S=C(Nc1ccc(Cl)c(Cl)c1)N1CCOCC1 was read as RORg inh -36%, B2AR arrestin 0%, ELG1 repair inh 0%, Gal4-VP16 FLuc 6% and TSHR antag 8.
`COc1ccc(/C=N/n2c(N)nc3ccccc32)cc1OC` gave RORg inh 13µM*, B2AR arrestin 0%, ELG1 repair inh inconclusive, Gal4-VP16 FLuc inconclusive and TSHR antag -19.
